The list is not random: actives were taken first. Their share in the collection is about 12%.
JMJD2A Tudor inh: inhibitors of human JMJD2A Tudor domain. Potency, µM (titrated, usually from 114 µM), inactives show at the top dose activity change, negative = inhibition, usual class: inhibitors. 390,000 compounds, 4.4% hits. O75164. AID 504339. AlphaScreen JMJD2A-Tudor / H3K4me3 peptide binding; note: % is set by controls: 0 for no effect and ±100 for the full control effect; nearly all actives have a fitted effect of over 50% in size
Target sequence (O75164 whole entry, looked up, the tested form may be a part): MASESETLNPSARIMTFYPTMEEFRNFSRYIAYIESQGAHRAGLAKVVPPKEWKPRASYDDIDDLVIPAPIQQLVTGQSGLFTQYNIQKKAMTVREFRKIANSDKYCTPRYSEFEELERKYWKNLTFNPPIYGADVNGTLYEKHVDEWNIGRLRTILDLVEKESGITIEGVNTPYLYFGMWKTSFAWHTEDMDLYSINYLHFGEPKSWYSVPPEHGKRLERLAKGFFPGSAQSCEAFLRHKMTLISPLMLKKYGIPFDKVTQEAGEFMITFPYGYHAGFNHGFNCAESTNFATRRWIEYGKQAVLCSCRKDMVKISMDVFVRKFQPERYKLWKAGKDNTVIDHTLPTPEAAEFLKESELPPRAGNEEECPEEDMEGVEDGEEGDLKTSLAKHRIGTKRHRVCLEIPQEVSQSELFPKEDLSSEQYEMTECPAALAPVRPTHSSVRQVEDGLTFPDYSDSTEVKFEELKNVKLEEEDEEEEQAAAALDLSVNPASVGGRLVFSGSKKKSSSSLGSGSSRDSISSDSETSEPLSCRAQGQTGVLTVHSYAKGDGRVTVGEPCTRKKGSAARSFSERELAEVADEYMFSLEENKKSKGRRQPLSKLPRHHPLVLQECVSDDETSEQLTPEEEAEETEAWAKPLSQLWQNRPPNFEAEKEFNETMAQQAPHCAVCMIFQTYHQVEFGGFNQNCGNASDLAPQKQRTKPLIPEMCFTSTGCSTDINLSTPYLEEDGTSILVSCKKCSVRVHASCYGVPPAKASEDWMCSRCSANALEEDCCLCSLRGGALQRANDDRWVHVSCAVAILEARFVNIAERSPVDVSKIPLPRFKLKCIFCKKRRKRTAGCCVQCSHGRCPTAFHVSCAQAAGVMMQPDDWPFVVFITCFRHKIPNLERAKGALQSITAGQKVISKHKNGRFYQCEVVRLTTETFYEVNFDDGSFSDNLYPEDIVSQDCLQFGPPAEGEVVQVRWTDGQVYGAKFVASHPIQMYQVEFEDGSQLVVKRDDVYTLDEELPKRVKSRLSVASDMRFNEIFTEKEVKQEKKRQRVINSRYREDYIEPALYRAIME
Sfp PPTase inh: blocks B. subtilis Sfp PPTase activity. Biochemical Sfp PPTase activity, qHTS. AID 1490. 310,000 compounds, 3.5% hits. Q9F4F7. Potency, µM, for inactives: largest response in the series, negative = inhibition, most hits filed as inhibitors;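 note: the enzyme is Sfp with the accession as filed and its product quenches rhodamine fluorescence; 0% = enzyme reaction without inhibitor and -100% = no enzyme wells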
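Step 1, compound plus 15 nM Sfp-PPTase, 15 min, room temperature. Step 2, add rhodamine-CoA (5 uM) and BHQ-2-YbbR (12.5 uM). Step 3, read 525/598 nm fluorescence at 0 and 30 min.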
BAZ2B block: inhibitors of human BAZ2B bromodomain. Potency, µM (highest dose often 114 µM), for the others: top-dose activity change, negative = inhibition, actives largely listed as inhibitors. 360,000 compounds, 4.4% hits. AID 504333. AlphaScreen BAZ2B-H3K14Ac peptide displacement; note: % is set by controls: 0 for no effect and ±100 for the full control effect; nearly all actives have a fitted effect of over 60% in size
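Compounds, titrated to a top concentration of 110 uM, were incubated 30 min at room temperature with preformed BAZ2B/acetyl-K14 H3 peptide complex (50 nM each). Proximity signal was measured by AlphaScreen after 20 min with beads.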
PLK1 PBD inh: inhibitors of human PLK1 polo-box domain binding | Plk1 PBD binding of FITC phosphopeptide, fluorescence polarization | 360,000 compounds, 2.8% hits | Potency, µM, for the others: max response, negative = inhibition, most hits filed as inhibitors | AID 720504; note: series mostly up to about 57 µM; % is set by controls: 0 for no effect and ±100 for the full control effect; nearly all actives have a fitted effect of over 65% in size
G9a block: blocks human histone lysine methyltransferase G9a | Potency, µM (series often up to 102 µM), inactives show top-dose activity, negative = inhibition, usual class: inhibitors | 350,000 compounds, 8.8% hits | Q96KQ7 | AID 504332 | G9a H3K9 monomethylation, AlphaScreen, 2 h; note: % is set by controls: 0 for no effect and ±100 for the full control effect; nearly all actives have a fitted effect of over 75% in size
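Compounds were preincubated with 20 nM G9a for 15 min, after which biotinylated H3K9 peptide (500 nM) and SAM (20 uM) started a 2 h room-temperature reaction. Monomethylated product was quantified by antibody-based AlphaScreen chemiluminescence.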
HP1b binding inh: inhibitors of HP1-beta chromodomain binding to methylated histone tails; Potency, µM (highest dose often 114 µM), inactives show top-dose activity change, negative = inhibition, usual class: inhibitors; AID 540317; 390,000 compounds, 0.56% hits; AlphaScreen HP1-beta / biotin-H3K9me3 peptide binding; note: nearly all actives have a fitted effect of over 70% in size
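Compound inhibition of the preformed complex between 50 nM HP1-beta and 50 nM biotinylated H3K9me3 peptide was read by AlphaScreen. Buffer was PBS pH 7.4 with 0.01% Tween-20. Incubations ran 30 min at room temperature, with 10 ug/mL donor/acceptor beads.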
The depositor's hits bear a star; ? = inconclusive; . = no result shown; ! = repeats disagree; [ ] = another dose, or the depositor's remark. Calls come from the whole dose curve; as a rule, active = well fitted curve in the direction sought with a large enough effect; inconclusive = small, poorly fitted or top-dose-only effect, or another doubt; inactive = no such curve, though single readings can be large; an effect the other way counts as inactive or inconclusive. Potency is the fitted concentration of half-maximal effect.

SMILES | JMJD2A Tudor inh | Sfp PPTase inh | BAZ2B block | PLK1 PBD inh | G9a block | HP1b binding inh
Cc1cc(N2CCN(c3ccccc3)CC2)nc(-c2ccccc2O)n1 | -7%[57.1 µM] | -4% | 14% | -12% | -45% | 69%
CCOC(=O)c1cccc2c1N[C@@H](c1ccc(F)cc1)[C@H]1CC=C[C@@H]21 | 40µM* | . | ? | . | 10µM* | ?
CCc1nnc(NC(=O)CSc2nccn2Cc2ccccc2)s1 | -28% | . | -10% | . | 4%[59 µM] | 7%[57 µM]
O=C(/C=C/c1ccccc1Cl)c1ccccc(=O)c1O | ? | 45µM* | 56µM* | 27µM* | 32µM* | ?
CCCCC(=O)NC(=S)NNC(=O)CC#N | 18µM* | 10µM* | -12% | -16% | ? | -23%
Cn1cccc1-c1cc(C(=O)N2CCc3c([nH]c4ccccc34)C2c2ccccn2)[nH]n1 (stereo unspecified) | 50µM* | ? | 35µM* | -10% | 35µM* | ?
O=C(O)c1cc2ccccc2c(Cc2cc3ccccc3c(C(=O)O)c2O)c1O (tested in a mixture with another compound) | . | 15% | . | . | ? | .
CCCCCCc1c(O)c2ccccc2[nH]c1=O | -21% | 8% | -3% | -14% | -3%[59 µM] | 9%
O=C(c1cc(COc2ccc(F)cc2Cl)on1)N1CCSCC1 | 1% | 5% | 6% | 3% | 76% | 48%
Cc1ccc(CNC(=O)CCCn2c(=O)c3ccccc3n(Cc3ccc(Cl)cc3)c2=O)cc1 | -10% | . | 2% | . | -22%[59 µM] | 12%
CC[C@H](C)[C@H](NC(=O)[C@@H](NC(=O)[C@@H](NC(=O)[C@H](CCC(=O)O)NC(=O)[C@H](CCC(=O)O)NC(=O)[C@H](CCC(=O)O)NC(=O)[C@H](C)NC(=O)[C@@H](N)CC(C)C)C(C)C)C(C)C)C(=O)N[C@@H](CCCNC(=N)N)C(=O)N[C@@H](CO)C(=O)N[C@@H](C)C(=O)N[C@@H](CC(N)=O)C(=O)N[C@@H](Cc1ccccc1)C(=O)N[C@H](C(=O)N[C@@H](CC(=O)O)C(=O)N[C@@H](CC(N)=O)C(=O)O)[C@@H](C)O | . | 5% | . | . | . | .
Cc1ccccc1-n1c(=O)c2c3c(sc2n2cnnc12)CCCC3 | -1% | . | -2% | . | -7%[59 µM] | 41%
COC(=O)c1cccc(C23CC4(C2)[C@H](CN(Cc2ccc(C(F)(F)F)cc2)[C@@H]4c2ccccc2)C3c2ccc(C(F)(F)F)cc2)c1 (stereo partly specified) | -25% | 14% | -2% | -8% | -43%[59 µM] | 3%
N#Cc1c(-n2cccc2)cccc1-n1cccc1 | ? | 15% | 50µM* | -9% | ? | -35%
COc1cc(/C=N/NC(=O)Cc2ccc(Br)cc2)cc(OC)c1O | -2% | -5% | 3% | -10% | 50µM* | 2%
COC(=O)CSc1nc2cc(OC)ccc2n1C | -9% | -6% | -26% | -5% | 71µM* | 24%
COc1ccccc1N1CC(C)(C)C(=O)N(C(=O)c2ccc(C)cc2)C1=S | -25% | 2% | ? | 4% | . | -2%
COc1cc(-c2cc(=O)c3c(O)c(OC)c(OC)c(O)c3o2)ccc1O | -35% | 5µM* | ? | 0% | -1%[12.7 µM] | 4%
C/C(=N\N1C(=O)CSC1=S)c1ccc(Br)cc1 | -31% | ? | ? | 5.3µM* | 40µM* | -24%
O=C(Cc1ccccc1)Nc1nnc(-c2ccco2)s1 | -17% | 6% | ? | -13% | -17%[12.7 µM] | 17%
COc1ccc(N2CCN(c3oc(-c4ccccc4OC)nc3C#N)CC2)cc1 | 13µM* | -15% | 8.9µM* | -2% | 2.5µM* | ?
CC1=NCC(C)c2c1[nH]c1ccccc21 (stereo unspecified) | ? | -13% | ? | -7% | 13µM* | ?
CCOc1ccc(C2C=C(c3ccc(C)cc3)Nc3nnnn32)cc1 (stereo unspecified) | -10%[57.1 µM] | -11% | ? | 27µM* | 50µM* | 37%
OC(CNC1CCCCCC1)COc1cccc2ccccc12 (stereo unspecified) | 3.5µM* | -20% | ? | -3% | 45µM* | -19%
CCc1nc2c(OCCn3cccc3)cccn2c1N(C)C(=O)c1ccc(C)cc1 | . | . | . | -11% | . | .
SMILES | JMJD2A Tudor inh | Sfp PPTase inh | BAZ2B block | PLK1 PBD inh | G9a block | HP1b binding inh
Cc1ccc(CCSc2ccc(F)cc2)cn1 | 13% | -1% | -4% | ? | . | 39%
COCCCNC(=O)Cn1c(=O)nc(-c2ccccc2)c2ccccc21 | -1% | . | -3% | . | 25%[59 µM] | 41%
CCOc1cc(N2CCOCC2)c(OCC)cc1NC(C)C(=O)N1CCN(CC)CC1 (stereo unspecified) | 0.35µM* | 35µM* | 10µM* | ? | 4µM* | ?
O=C(O)C(Cc1ccccc1)N1C(=O)/C(=C/c2ccccc2)SC1=S (stereo unspecified) | ? | -2% | ? | ? | ? | -18%
COc1ccc(-n2c(SCC(=O)Nc3cc(C)cc(C)c3)nc3c(oc4ccccc43)c2=O)cc1 | 0% | . | 1% | . | 10%[59 µM] | 25%
CCCCNC(=O)c1cc2cccc([N+](=O)[O-])c2[nH]1 | -27% | -20% | ? | -14% | 50µM* | 17%
CCOC(=O)c1ccc(N2C(=O)c3n[nH]c(C)c3C2c2ccc(OCC)cc2)cc1 (stereo unspecified) | ? | . | . | . | -28%[59 µM] | 29%
Cc1[nH]nc2c1C(c1ccc(-c3ccccc3C#N)o1)C(C#N)=C(N)O2 (stereo unspecified) | ? | 22µM* | -35% | 30µM* | 20µM* | 7%
COc1cc(-c2noc(C)c2/C=C/c2ccc(C(=O)O)cc2)cc(OC)c1OC | 71µM* | -2% | ? | -18% | . | 3%
COc1ccc(-c2nc(C(=O)Nc3cccc(C(C)=O)c3)nn2-c2ccccc2Cl)cc1 | ? | . | -9% | . | -44%[59 µM] | 30%
CCCCNC(=O)C1CCN(C/C(C)=C/c2ccccc2)CC1 | 6.3µM* | -16% | 50µM* | ? | ? | -9%
Cn1cnnc1SCC(=O)NCc1ccccc1 | 4% | 0% | -4% | 7% | 1%[12.7 µM] | 23%
Cc1ccc(NC(=O)Nc2ccccc2C(N)=O)cc1 | -19% | 15% | -2% | 3% | -5% | 20%
COc1ccc(/C(C)=N/NC(=S)Nc2cc(C)ccc2C)cc1 | ? | -14% | ? | -11% | 35µM* | -21%
CC(Sc1n[nH]c(-c2ccccc2)n1)C(=O)c1c(N)n(C)c(=O)n(C)c1=O (stereo unspecified) | 0% | . | 4% | -8% | 50µM* | 31%
CC(=O)c1cccc(NC(=O)c2ccc3c(c2)OCO3)c1 | ? | 17% | 0% | 24µM* | . | 2%
COc1ccc(C(=O)NCCSc2ccccc2)cc1OC | 11µM* | 16% | -15% | 3.4µM* | -6% | -14%
Nc1cc(C(=O)N/N=C/c2cccc([N+](=O)[O-])c2)n[nH]c1=O | ? | -8% | 56µM* | -4% | ? | 81%
Cc1cc(OCc2cccc(Cl)c2)c(C)cc1CN1CCOCC1 | 30% | -3% | 16% | 1% | . | 113%
O=P(O)(O)CP(=O)(O)O | . | -5% | 50µM* | . | 7.1µM* | .
CC(C)OC(=O)CSc1nnc(-c2cnccn2)n1Cc1ccco1 | -22% | -6% | ? | -9% | -36%[59 µM] | 23%
COc1ccc(CNCCNC(=O)c2ccco2)c(OC)c1OC | ? | -3% | ? | -6% | ? | ?
S=C(NCCCc1cnc[nH]1)NCCCN(CCc1ccc(Cl)cc1)c1ccc(Br)cn1 | 45µM* | . | . | . | . | ?
Oc1nc(Nc2ccc(Cl)cc2Cl)sc1/C=C1\C=Nc2ccccc21 | ? | ? | ? | -12% | 4.5µM* | ?
Cc1ccc(OC(=O)CCc2c(C)nc3ncnn3c2C)cc1 | -5% | 13% | -5% | 1% | -9%[12.7 µM] | 30%
O=C1c2cccc(NCCCNCCO)c2C(=O)c2cccc(NCCCNCCO)c21 | 50µM* | . | . | 2% | . | ?
